Results filed as inconclusive are left out. The source made the active and inactive calls. The call rests on the fitted dose curve; in most records, active means well fitted curve in the direction sought with a large enough effect; inconclusive means small, poorly fitted or top-dose-only effect, or another doubt; inactive means no such curve, though single readings can be large or run the other way.

The source of these data is PubChem BioAssay AID2061313 (National Center for Advancing Translational Sciences (NCATS), 2025).

This test deals with Aldehyde dehydrogenase 1A1 (Homo sapiens) (UniProt P00352). In words: qHTS for Inhibitors of the Aldehyde Dehydrogenase Family (ALDH1A1) Validation screens. The conditions noted are these: fluorescence; Potency: ALDH1A1 inhibition validation qHTS; series mostly up to 39.8 µM.
Consider `O=c1c(-c2ccc(O)cc2)coc2cc(O[C@@H]3O[C@H](CO)[C@H](O)[C@H](O)[C@H]3O)ccc12`, for which the Potency result is “inactive”.
Regarding `CC(C)(C)c1ccc(S(=O)(=O)/C=C/C#N)cc1`, the Potency was 89.1 nM (active).
Regarding `CC(C)N(CCC(=O)c1ccc2ccccc2c1)Cc1ccccc1`, the Potency was 70.8 nM (active).
